hcDAF12 agonist: activators of H. contortus DAF-12 nuclear receptor. HEK293 hcDAF-12 lit1-tk-luc reporter, luminescence; 0% DMSO, 100% Δ7-dafachronic acid. activation, % at 6.8 µM. 370,000 compounds, 1.4% hits. AID 652067;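 active means activation above the mean of all tested compounds plus 3 SD, cut at about 5.5% in these data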;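 further: 100% = response to 3 µM Δ7-dafachronic acid high control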
DAX1 inh-1: inhibitors of human orphan nuclear receptor DAX1 (NR0B1); P51843; HEK293 Gal4-DAX1 luciferase reporter, luminescence; inhibition, % at 6.75 µM; 340,000 compounds, 0.99% hits;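 active means inhibition above the mean over all tested compounds plus 3 SD, cut at about 4.2% in these data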;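 further: 0% = DAX1-transfected cells with DMSO and 100% = empty-vector control cells with DMSO; inhibition shows as a rise in luminescence from relieved DAX1 repression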
Target sequence (P51843 207-470 limits assumed): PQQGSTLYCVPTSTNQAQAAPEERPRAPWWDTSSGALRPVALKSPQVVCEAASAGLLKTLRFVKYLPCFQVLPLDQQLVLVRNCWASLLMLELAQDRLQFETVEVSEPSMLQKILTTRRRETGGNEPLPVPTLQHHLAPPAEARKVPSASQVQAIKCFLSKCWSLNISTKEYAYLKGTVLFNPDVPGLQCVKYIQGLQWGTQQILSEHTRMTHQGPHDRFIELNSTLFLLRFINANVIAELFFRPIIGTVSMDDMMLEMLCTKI
DAX1 inh-2: DAX1 (NR0B1) inhibition, primary screen; HEK293T StAR-luciferase reporter, SF-1/DAX-1 repression relief; inhibition, % at 6.8 µM; 370,000 compounds, 1.1% hits; AID 652010;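 active means inhibition above the mean over all tested compounds plus 3 SD, cut at about 3.6% in these data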;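 further: 0% = DAX-1 cells with DMSO and 100% = cells lacking DAX-1 with DMSO; higher inhibition means more luminescence from relief of DAX-1 repression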
hgDAF12 agonist: agonists of H. glycines DAF-12 nuclear receptor; HEK293 GAL4-hgDAF12 UAS-luciferase reporter, agonist luminescence; normalized to butyrate control; activation, % at 6.8 µM; 370,000 compounds, 1.8% hits;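 active means activation above a cutoff set at the mean of all screened compounds plus 3 SD, cut at about 10% in these data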;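 further: 0% = DMSO wells and 100% = sodium butyrate wells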
ssDAF-12 act: S. stercoralis DAF-12 activation, primary screen; activation, % at 6.8 µM; HEK293 ssDAF-12/GRIP1 lit1-tk-luc reporter, luminescence; % of 3 µM dafachronic acid response; 370,000 compounds, 1% hits;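 active means activation above the mean over all tested compounds plus 3 SD, cut at about 0.9% in these data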;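 further: 0% = DMSO-only wells and 100% = 3 µM delta7-dafachronic acid wells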
* hit, by the source's call; . = not tested or not shown. Most compounds without a hit are left out; they make up all but 4.1% or so of the library.

SMILES	hcDAF12 agonist	DAX1 inh-1	DAX1 inh-2	hgDAF12 agonist	ssDAF-12 act
COc1ccc(Cc2c(-c3ccccc3)nc3ccc(Cl)cn23)c(C)c1	2	.	2	5	0
COC(=O)[C@]12C[C@H](CC(=O)N3CCN(C(=O)c4ccco4)CC3)C(=O)N(Cc3cccc4ccccc34)C1=C[C@H](COCc1ccccc1)O[C@@H]2C	-5	.	-2	-2	-2
CCCC1CCC2(CC1)CCC2OC(=O)Nc1ccc(C)cc1 (configuration not stated)	-1	.	.	3	-1
CC(C)c1cc(C(C)C)c(S(=O)(=O)N2CCCC(C(=O)NCc3cccs3)C2)c(C(C)C)c1 (configuration not stated)	-2	.	-2	-2	-2
C[C@@H]1CCCCO[C@@H](CN(C)C(=O)CCCN(C)C)[C@@H](C)CN([C@H](C)CO)C(=O)c2cc(NC(=O)CCC(F)(F)F)ccc2O1	0	-1	1	-2	-1
CC(C)(C)n1ncc2c(=O)n(CC(=O)c3ccc(Cl)cc3)cnc21	3	2	2	12*	0
CN(Cc1cn(C)c2ccccc12)C(=S)Nc1cc(F)cc(F)c1	4	0	0	2	1.2*
Cc1cc(=O)[nH]c(SCC(=O)Nc2cccc(C)c2C)n1	-1	.	-2	-3	-2
CC(=O)c1ccc(NC(=O)Nc2ccccc2)cc1	4	-1	3.6*	13*	0
Cc1ccc(-c2cn3nc(C)c(C)nc3n2)cc1	2	-3	0	-1	-1
NS(=O)(=O)c1ccc2nc(NC(=O)Nc3ccccc3F)sc2c1	5	1	2	10*	0
O=C(NCc1cccs1)c1noc2c1CCCCC2	0	1	1	10*	-1
CC(C)[C@H](NC(=O)c1ccccc1Cl)C(=O)OCc1cc([N+](=O)[O-])cc2c1OCOC2	-1	-1	0	-1	1.0*
Nc1ccc(C#Cc2ccccc2)cc1	-2	1	-1	-1	-2
COc1ccc(-c2noc(-c3ccc(Cl)cc3[N+](=O)[O-])n2)cc1OC	5.7*	3	1	7	-1
O=C(c1ccco1)N1CCN(c2ncccn2)CC1	-1	1	2	7	-1
O=C1CCC[C@H]2C[C@H](NCc3ccc(F)cc3F)CC[C@]23CCCN13	-2	.	.	0	0
O=C(c1cccs1)N1CCn2c1nc1ccccc12	5	2	4.3*	7	-1
COc1ccc(Cl)cc1NC(=O)/C=C\C(=O)O	5	2	-1	1	0.9*
O=C(Cn1nnc2ccccc21)c1cccc([N+](=O)[O-])c1	-1	0	0	-2	-2
O=C(NCCc1ccccc1)OCc1cn(Cc2cc(F)ccc2F)nn1	-3	.	0	5	-1
O=C(Nc1ccc(CN2CCOCC2)cc1)c1ccc2ccccc2c1	2	0	2	13*	0
O=C(Nc1nc2c(s1)CCCC2)C1COc2ccccc2O1 (configuration not stated)	5	-2	4.4*	3	0
COc1ccc(-c2ccc(/C=N/N3C(=O)C4C5C=CC(C6CC56)C4C3=O)o2)c([N+](=O)[O-])c1 (configuration not stated)	-3	4.4*	-1	-3	-1
O=C(CN1C(=O)NC2(CCCCCC2)C1=O)c1ccc2c(c1)OCCO2	6.4*	2	2	11*	0
SMILES	hcDAF12 agonist	DAX1 inh-1	DAX1 inh-2	hgDAF12 agonist	ssDAF-12 act
CC(C)(C)OC(=O)N1CCC(c2ccc[nH]2)(c2c[nH]c3ccccc23)CC1	0	.	1	-4	0
Cc1ccc(C(=O)C(C)OC(=O)Cc2c[nH]c3ccccc23)cc1 (configuration not stated)	3	0	0	-3	0.9*
CN(C)c1ccc(C(=O)OCC(=O)N2CCCCCC2)cc1	1	1	2	7	-1
O=C(c1ccc(F)cc1F)N1CCC(Oc2cccnc2)CC1	-2	.	0	-3	-1
O=C(/C=C/Nc1ccc(S(=O)(=O)Nc2ncccn2)cc1)c1cccs1	4	5.7*	1	8	-1
CC(C)(C)c1ccc(C(=O)Nc2cc(Cl)c(F)cc2C(=O)O)cc1	-1	.	.	4	0
COc1ccc(C(=O)COC(=O)c2n[nH]c3ccccc23)c(OC)c1	4	2	4.2*	12*	0
COc1ccc(Cn2c(NC(=O)c3ccccc3)nc(Cc3ccccc3)c2-c2ccccc2)cc1	-2	.	0	-2	0
COc1ccccc1CC(=O)c1ccc(OCc2ccccc2)cc1	-1	1	0	2	-2
O=C(/C=C(\Nc1ccc(F)cc1)c1ccccc1)c1ccccc1	0	.	1	11*	-1
CCN1C(=O)CC(c2ccc(OC(C)C)cc2)C1=O (configuration not stated)	0	4.5*	0	0	-1
CC(=O)c1sc2nc(-c3cccs3)cc(C(F)(F)F)c2c1N	6.3*	0	0	2	0
N#Cc1ccc(Cn2ccc3ccc(-c4ccc5ccn(C(=O)C6CCCCC6)c5c4)cc32)cc1	-2	.	-2	5	0
C#CCNC(=O)C[C@H]1C[C@@]2(C(=O)OC)C(=C[C@H](COCc3ccccc3)O[C@@H]2C)N(CCCCCCCC)C1=O	-3	.	0	-1	-2
O=C(CCCCCN1C(=O)C2C3C=CC(C3)C2C1=O)Nc1cc(F)cc(F)c1 (configuration not stated)	-4	.	-3	-5	-2
COc1cc(/C=C/C(=O)NC(=O)c2ccccc2O)ccc1O	3	2	3	0	0
C/C(=N\Nc1ccc(C(=O)O)cc1)c1ccc2c(c1)Nc1ccccc1S2	0	6.1*	0	0	-2
COc1cc2c(cc1CNC[C@H]1O[C@@H](n3cc(C)c(=O)[nH]c3=O)C[C@@H]1O)OCO2	1	5.0*	0	1	-1
CC(=O)c1ccc(Nc2cnn(C34CC5CC(CC(CC(=O)O)(C5)C3)C4)c(=O)c2Cl)cc1	1	5.4*	0	2	-1
COC(=O)c1ccc(C(=O)Nc2ccc(F)cc2)cc1	2	2	0	2	-1
Cc1ccc(NC(=S)NC(=O)C2CC2)c(C)c1	3	1	4.0*	7	0
CCc1ccc2oc(C(=O)Nc3cccnc3)c(C)c2c1	.	5.1*	.	.	.
CN(C)CC(=O)N[C@@H]1CC[C@@H](CCNS(=O)(=O)c2ccccc2)O[C@@H]1CO	-2	.	0	-2	-1
O=C(CCc1ccccc1)N[C@H]1[C@@H](OC(=O)c2cccnc2)CCC[C@]12C(=O)N(Cc1ccccc1)c1ccccc12	0	.	1	-3	-1
CC1(C(=O)NS(=O)(=O)Cc2ccccc2C(F)(F)F)CCN1C(=O)C/C=C/c1ccccc1 (configuration not stated)	-1	.	1	-4	-1
CCOc1cnc(C(=O)NNC(=O)C(Br)C(C)C)o1 (configuration not stated)	2	7.8*	-1	-1	-1
COc1cccc(NC(=O)COC(=O)Cc2ccc(Cl)cc2)c1	0	1	1	0	0
CC1(C)Cc2cccc(OCC(=O)NCCc3ccc(S(N)(=O)=O)cc3)c2O1	-2	0	1	3	-2
